From PubChem BioAssay (Tox21)
Inconclusive results are not listed. Where a call stands in place of a potency, no number is given. Active and inactive are the calls of the source. Calls come from the whole dose curve; as a rule, active = well fitted cell-killing curve with a large enough effect in the repeat runs; inconclusive = weak or mixed curves, or effect the other way; inactive = no such curve, though single readings can be large or run the other way.

assay: qHTS assay to identify small molecule antagonists of the retinoid-related orphan receptor gamma (ROR-gamma) signaling pathway - cell viability counter screen (AID 1159520); details: Tet-on RORgamma CHO cells viability, ATP luminescence, 16 h; series mostly up to 92.4 µM; note: nearly all actives have a fitted effect of over 50% in size
Text: U.S. Tox21 Program National Center for Advancing Translational Sciences [NCATS] NIH Chemical Genomics Center [NCGC] U.S. Environmental Protection Agency [EPA] National Institutes of Environmental Health Sciences [NIEHS] National Toxicology Program [NTP] U.S. Food and Drug Administration [FDA] Tox21 Assay Overview: Nuclear steroid hormone receptors are involved in many biological processes including inflammatory responses, cell proliferation, and apoptosis. Environmental factors or compounds disrupting these nuclear receptor pathways and gene expression may promote susceptibility to immunotoxicants and autoimmune diseases. One important group of these expression factors are the retinoid-related orphan receptors. To assess compounds that may interfere with the retinoid-related orphan receptor gamma (ROR-gamma) transcription factor, a cell-based luciferase assay was used. The CHO cell-based assay utilizes a TET-inducible ROR expression factor and ROR response element-LUC reporter gene. Reporter gene activity was induced using Doxycycline Hyclate and measured after 16 hr incubation. Tet-on ROR gamma CHO cells were used to screen against the Tox21 10K compound library for cytotoxicity by measuring the viability of the cells based on the quantitation of the ATP.
Tox21 Assay Protocol Summary: Tet-on ROR gamma CHO cells were dispensed at 1,000 cells in 4 uL of culture medium per well into white wall/solid bottom 1536-well plates using a Multidrop Combi (Thermo Scientific, Waltham, MA) dispenser. Following incubation at 37 C and 5% CO2 for 4 hr, 23 nL of compounds dissolved in DMSO, positive controls or DMSO only were transferred by a Pintool station (Kalypsys, San Diego, CA) and after 2 hr incubation at 37 C, one ul of 1 uM (final concentration) of Doxycycline Hyclate was added to all the wells by using a Flying Reagent Dispenser (FRD) (Aurora Discovery, San Diego, CA). After 16 hr incubation at 37 C and 5% CO2, 5 uL of CellTiter-Glo reagent (Promega Corporation, Madison, WI) was added to each assay plate using FRD. After 30 min incubation at room temperature, luminescence was quantified on a ViewLux plate reader (Perkin Elmer, Waltham, MA).
Potency is the fitted concentration of half-maximal effect.

Structure (SMILES) | Potency
C[Si](O[Si](C)(C)C)O[Si](C)(C)C | inactive
COc1ccc(NC(C)=O)cc1N | inactive
CCCCCC/C(C=O)=C\c1ccccc1 | inactive
O=C(O)c1cc(O)c(O)c(O)c1 | inactive
C=C(C)C(=O)O[C@H]1C[C@@H]2CC[C@@]1(C)C2(C)C | inactive
CCCCCCCCCCCCS | inactive
O=C(O)c1ccccc1C(c1ccc(O)cc1)c1ccc(O)cc1 | inactive
Cc1cnc(C(=O)NCCc2ccc(S(=O)(=O)NC(=O)NC3CCCCC3)cc2)cn1 | inactive
CCCCOC(=O)COc1ccc(Cl)cc1Cl | inactive
CC(C)(N)CO | inactive
O=[N+]([O-])c1ccc(/C=C/c2ccc([N+](=O)[O-])cc2S(=O)(=O)O)c(S(=O)(=O)O)c1 | inactive
CC1CCC(C(C)C)C(O)C1 (stereo not given) | inactive
C=CCOC(=O)c1ccccc1C(=O)OCC=C | inactive
COc1ccc2cc([C@H](C)C(=O)O)ccc2c1 | inactive
CC[C@H](C)C(=O)O[C@H]1C[C@@H](C)C=C2C=C[C@H](C)[C@H](CC[C@@H]3C[C@@H](O)CC(=O)O3)[C@H]21 | 27.7 µM (active)
CN(C)CCOCCN(C)C | inactive
O=C(O)[C@H](O)[C@@H](O)[C@H](O)[C@H](O)CO | inactive
O=c1[nH]nnc2ccccc12 | inactive
c1ccc(OCCOc2ccccc2)cc1 | inactive
CC(=O)Nc1ccccc1 | inactive

Structure (SMILES) | Potency
CC(C)c1ccc(S(=O)(=O)O)cc1 | inactive
Cc1cc(C)c(C)cc1C | inactive
Fc1ccc(Br)cc1 | inactive
CC(c1cc2ccccc2s1)N(O)C(N)=O (stereo not given) | inactive
OCCOCCOCCO | inactive
CCC(O)OCCCOC (stereo not given) | inactive
CCCCC(CC)CO (stereo not given) | inactive
CC(=O)Nc1cccc(O)c1 | inactive
Cc1ccc(N(C)C)cc1 | inactive
C[C@H]1C[C@@H]2[C@H]([C@@H](O)C[C@@]3(C)[C@H]2CC[C@]3(O)C(=O)CO)[C@@]2(C)C=CC(=O)C=C12 | inactive
CCCCCCCCCCCCCCCO | inactive
CCCCCCOCCO | inactive
CCCCC(CC)COC(=O)C(C#N)=C(c1ccccc1)c1ccccc1 (stereo not given) | inactive
c1ccc2c(c1)ccc1ccccc12 | inactive
COc1cc(Cc2cnc(N)nc2N)cc(OC)c1OC | inactive
FC(F)(F)c1ccc(Cl)c(Cl)c1 | inactive
COS(C)(=O)=O | inactive
CC(C)(C)[C@@H](O)[C@@H](Cc1ccc(Cl)cc1)n1cncn1 | inactive
Cc1occc(=O)c1O | inactive
NNc1nncc2ccccc12 | inactive
